ANO1 activ: mouse TMEM16A channel activation, primary screen; 340,000 tested, 0.3% active; HEK293 TMEM16A/YFP-H148Q/I152L, iodide quench fluorescence; hits give low values; B-score at 10 µM;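 active means fluorescence-ratio B-score plate-corrected deviation score at least 3 library SD below zero, with starting fluorescence score within 5 deviations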;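 further: channel opened by trigger with iodide after compound preincubation; score built on the fluorescence ratio of max minus min over baseline; more negative score means more quench and so TMEM16A activation or potentiation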
Target sequence (Q8BHY3 whole entry, looked up): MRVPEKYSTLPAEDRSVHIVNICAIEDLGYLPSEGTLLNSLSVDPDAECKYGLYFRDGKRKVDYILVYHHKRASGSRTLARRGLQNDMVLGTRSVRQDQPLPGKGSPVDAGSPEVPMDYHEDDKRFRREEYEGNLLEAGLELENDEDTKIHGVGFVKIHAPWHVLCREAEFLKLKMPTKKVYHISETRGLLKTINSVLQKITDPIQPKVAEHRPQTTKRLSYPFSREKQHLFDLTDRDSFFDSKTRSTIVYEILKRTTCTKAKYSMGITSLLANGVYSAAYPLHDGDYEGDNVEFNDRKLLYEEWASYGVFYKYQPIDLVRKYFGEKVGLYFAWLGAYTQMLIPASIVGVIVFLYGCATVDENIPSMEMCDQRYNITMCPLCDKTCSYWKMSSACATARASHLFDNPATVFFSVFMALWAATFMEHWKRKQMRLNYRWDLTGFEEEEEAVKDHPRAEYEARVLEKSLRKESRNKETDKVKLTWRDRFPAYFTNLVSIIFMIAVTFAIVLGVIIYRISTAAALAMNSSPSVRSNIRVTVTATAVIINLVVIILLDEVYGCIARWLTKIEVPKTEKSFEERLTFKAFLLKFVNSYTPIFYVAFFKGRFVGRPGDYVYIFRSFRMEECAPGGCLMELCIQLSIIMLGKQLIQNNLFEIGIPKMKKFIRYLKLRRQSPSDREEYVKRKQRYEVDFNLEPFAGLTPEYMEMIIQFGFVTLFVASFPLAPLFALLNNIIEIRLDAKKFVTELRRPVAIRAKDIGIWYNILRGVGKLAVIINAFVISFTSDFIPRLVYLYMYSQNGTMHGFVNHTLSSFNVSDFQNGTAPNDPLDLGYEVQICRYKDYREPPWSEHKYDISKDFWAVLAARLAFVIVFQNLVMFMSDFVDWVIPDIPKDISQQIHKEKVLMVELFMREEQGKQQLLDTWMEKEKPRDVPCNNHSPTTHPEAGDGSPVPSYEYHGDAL
KLF5 inh: inhibitors of KLF5 expression; DLD-1 KLF5 promoter-luciferase reporter, luminescence; inhibition, % at 5 µM; 290,000 tested, 0.23% active; AID 1700;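 active means inhibition above a per-plate limit of that plate's mean compound inhibition plus 3 SD, cut at about 60% in these data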;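 further: 0% = DMSO wells and 100% = LY294002 at 200 µM; higher means less KLF5 promoter-driven luciferase light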
aSyn 5UTR inh: 5' untranslated region of α-synuclein, MLPCN primary screen; 300,000 tested, 0.82% active; inhibition, % (tested at 7.5 µM); alpha-synuclein 5'UTR reporter, inhibitor activity; AID 1813; in the data active means inhibition above about 60%;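 further: H4 neuroglioblastoma cells stably carrying SNCA 5'UTR luciferase fusion; 0% = DMSO wells and 100% = positive control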
TMEM16A inh: blocks the mouse calcium-activated chloride channel TMEM16A; normalized B-score (activity score, 25-100; higher = stronger inhibition) at 10 µM; 310,000 tested, 1.2% active; HEK293 TMEM16A/YFP iodide influx fluorescence, ionomycin; AID 588511; Q8BHY3;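 active means ratio plate-corrected score three or more library SD toward inhibition, starting fluorescence score within five deviations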;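 further: score derived from kinetic fluorescence span divided by baseline fluorescence per well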
697 NFkB inh: inhibitors of the PMA/ionomycin-induced NF-kB reporter in 697 B cells. inhibition, % at 4 µM. 697 B-cell NF-kB luciferase reporter, 16 h. 330,000 tested, 0.33% active. AID 435022; in the data active means inhibition above about 35%
Jurkat NFkB inh: lowers PMA/ionomycin-induced NF-kB signal in Jurkat cells | PMA/ionomycin-induced NF-kB luciferase reporter, luminescence | AID 435003 | inhibition, % at 4 µM | 330,000 tested, 0.53% active; in the data active means inhibition above about 50%
Jurkat NFkB conf: lowers PMA/ionomycin-induced NF-kB signal in Jurkat cells. shares compounds with Jurkat NFkB inh. Jurkat NF-kB luciferase, 16 h. inhibition, % at 4 µM. 2,700 tested, 27% active;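 active means inhibition reaching about 45% at 4 µM in either replicate, limit read from the data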;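 further: plate controls were PMA/ionomycin stimulated DMSO wells for no effect and unstimulated DMSO wells for full effect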
697 NFkB conf: lowers PMA/ionomycin-induced NF-kB signal in 697 B cells; shares compounds with 697 NFkB inh; 697 B-cell NF-kB luciferase, 16 h; inhibition, % at 4 µM; 2,000 tested, 35% active; AID 449746; in the data active means inhibition mostly above about 28%, no sharp cut-off; inactive means mostly below about 22%
The depositor's hits bear a star; i = inactive; x = no result shown. Shown are actives, neighbours in structure and some others; about 2.5% of the full set was active somewhere.

SMILES	ANO1 activ	KLF5 inh	aSyn 5UTR inh	TMEM16A inh	697 NFkB inh	Jurkat NFkB inh	Jurkat NFkB conf	697 NFkB conf
Cc1ccc(Nc2nc(N)nc(CCl)n2)cc1	i	-31.1	-53.2	i	-2.3	-22.5	x	x
Cc1ccc(C(=O)/C=C/Nc2ccc3c(c2)OCO3)cc1	i	-58.1	-181.6	i	-376.3	-204.7	-23.1	-76.5
Cc1ccc(-c2nc3cc(C)ccc3o2)cc1	i	-134.2	72.5*	i	-308.0	-174.9	-98.0	-291.6
CC(C)(C)C(=O)Nc1ccc(N=Nc2ccccc2)cc1	i	-9.5	79.4*	i	-261.2	-218.7	15.5	-204.1
CCC(OC(=O)c1ccco1)C(=O)NC1CCCC1 (configuration not stated)	i	5.4	-2.4	i	-12.9	-0.7	x	x
Cc1nc2ncccn2c1-c1csc(Nc2ccccc2)n1	i	-29.0	-15.8	i	2.4	-8.0	x	x
CCOC(=O)CSC1=C(C#N)C(c2ccc(Cl)cc2)CC(=O)N1 (configuration not stated)	i	3.6	3.7	i	-4.0	-1.0	x	x
O=C(NNC(=O)C1CC(c2cccs2)=NO1)Nc1ccc(Cl)cc1 (configuration not stated)	i	-24.3	13.5	i	0.0	20.7	x	x
CCCCCCn1c2c(c(=N)c3c1CCC3)CCC2	i	54.8	67.3*	i	104.3*	64.6*	69.3*	33.9*
O=C(Cn1cnc2sc3c(c2c1=O)CCCC3)NCC(=O)Nc1ccc(F)cc1F	i	-14.4	-0.9	i	-0.4	2.9	x	x
CCOC(=O)C1CCN(C(=O)CN(C)S(=O)(=O)c2ccc3c(c2)c(=O)n(C)c(=O)n3C)CC1	i	-19.8	11.8	i	1.7	10.2	x	x
Cc1cc2c(Nc3ccccc3)ncnc2s1	i	-19.0	-7.2	i	2.2	8.6	x	x
CCOC(=O)c1c(-c2ccc(C)cc2)csc1NC(=S)NC(=O)c1ccccc1	i	-18.0	9.5	i	-486.0	3.0	x	0.1
CCCCCCCCCn1c2c(c(=N)c3c1CCC3)CCC2	i	52.3	85.7*	100*	93.5*	90.9*	73.5*	-22.3
COc1ccccc1S(=O)(=O)Cc1ccc(C(=O)N2CCN(c3ccc(C)cc3)C(C)C2)o1 (configuration not stated)	i	-15.7	-3.6	i	-11.6	-4.4	x	x
Cc1cc(=O)c2ccc(C(F)(F)F)cc2[nH]1	i	-4.2	12.0	i	-13.7	-5.0	x	x
COC(=O)C1(NC(=O)CNC(=O)OCc2ccccc2)CCCC1	i	x	x	x	x	x	x	x
Cc1cc(C(=O)NCC(c2ccco2)N2CCCC2)c2ccccc2n1 (configuration not stated)	i	x	x	x	6.0	-3.0	x	x
Nc1c2c(nc3sc4c(c13)CCCC4)-c1ccccc1CC2	i	-124.4	-75.3	i	-468.7	-236.2	-187.6	-440.8
CCOC(=O)c1sc(NC(=O)c2sccc2C)cc1C	i	-106.1	-82.1	i	-253.3	-192.3	-171.1	-217.4
COc1ccc(NC(=O)CSc2nnc(-c3cccc(O)c3)o2)cc1	i	-31.2	-109.8	i	26.3	-33.0	x	x
O=C(CSc1nc(Cc2ccccc2)nc2ccccc12)Nc1nc2c(s1)CCCC2	i	-9.4	-35.5	i	-18.2	-4.7	x	x
O=c1c2c3c(sc2nc2n1N=C(c1cccs1)CS2)CCCC3	i	-6.1	-165.8	i	-312.8	-194.9	-63.5	-120.3
CCCCNCCCOc1ccc(C)cc1Br	i	1.9	6.6	i	-5.8	14.6	x	x
N/C(=N\OC(=O)c1ccc(Br)cc1)c1ccccc1	i	-18.1	-189.9	i	-177.6	-162.6	-102.8	x
CC(C)n1cc(/C=N/Nc2ccc(Cl)c(C(=O)O)c2)c2ccccc21	i	-147.6	-60.2	i	-147.8	-30.0	x	x
O=C(Nc1ccc(C(=O)N2CCCC2)cc1)c1ccccc1F	i	-26.3	-65.4	i	-13.2	-19.1	x	x
Cc1ccc(Nc2nc(-c3cccnc3)nc3ccccc23)cc1	i	-0.2	-94.7	i	-64.6	40.8	x	x
CSc1nnc2c3ccccc3n(CCc3ccccc3)c2n1	i	-38.7	14.2	i	i	-74.9	x	i
CCc1cc2c(=O)nc3n(c2s1)Cc1ccccc1/C3=C(/O)c1ccc(F)cc1	i	10.4	14.7	i	-36.6	9.8	x	x

High-throughput results: PubChem, several laboratories
